# Assay outcomes as filed in PubChem BioAssay.
# NPC1 prom act = NPC1 promoter activation. Huh7 NPC1 promoter luciferase reporter, 24 h. Potency, µM (series often up to 9.22 µM), usual class: activators. actives 2.4% (n = 320,000). AID 485313; further: nearly all actives have a fitted effect of over 60% in size
#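 Cells: Huh7 expressing luciferase under the NPC1 promoter, 1500/well. Seeded 2 h, compound added, incubated 24 h at 37 °C. Luciferase reagent, 10 min ambient, then luminescence.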
# ELG1 genotoxic = induces genotoxicity in HEK293T cells with luciferase-tagged ELG1. HEK293T ELG1-luciferase reporter, luminescence, 16 h. Potency, µM (titrated, usually from 46 µM), actives largely listed as activators. actives 1.3% (n = 330,000). AID 504466; further: nearly all actives have a fitted effect of over 60% in size
#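 HEK293T cells expressing luciferase-tagged ELG1 were treated with compound or DMSO for 16 hr at 37°C. Luciferase activity was then read after 30 min with ONE-Glo at room temperature; rising signal flags genetic stress.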
# SMN2 splice enh = enhancers of SMN2 splice variant expression | HEK293 SMN2-luciferase splicing reporter, luminescence, 30-36 h | Potency, µM (top dose mostly 46.1 µM), usual class: activators | actives 2.8% (n = 210,000); further: nearly all actives have a fitted effect of over 55% in size
#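 qHTS luciferase splicing reporter: luminescence rises when SMN2 exon 7 is included in transfected HEK293 cells. Compound exposure lasted 30-36 h at 37C, with 4.5 mM final sodium butyrate as control, followed by a ONE-Glo read.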
# FLuc modulator = firefly luciferase modulation, counter-screen for miR-21 project. actives 6.9% (n = 360,000). purified FLuc, Km substrates, luminescence inhibition. P08659. AID 588342. Potency, µM (series often up to 57.5 µM), usual class: inhibitors; further: nearly all actives have a fitted effect of over 55% in size
# Target sequence (P08659 whole entry, looked up): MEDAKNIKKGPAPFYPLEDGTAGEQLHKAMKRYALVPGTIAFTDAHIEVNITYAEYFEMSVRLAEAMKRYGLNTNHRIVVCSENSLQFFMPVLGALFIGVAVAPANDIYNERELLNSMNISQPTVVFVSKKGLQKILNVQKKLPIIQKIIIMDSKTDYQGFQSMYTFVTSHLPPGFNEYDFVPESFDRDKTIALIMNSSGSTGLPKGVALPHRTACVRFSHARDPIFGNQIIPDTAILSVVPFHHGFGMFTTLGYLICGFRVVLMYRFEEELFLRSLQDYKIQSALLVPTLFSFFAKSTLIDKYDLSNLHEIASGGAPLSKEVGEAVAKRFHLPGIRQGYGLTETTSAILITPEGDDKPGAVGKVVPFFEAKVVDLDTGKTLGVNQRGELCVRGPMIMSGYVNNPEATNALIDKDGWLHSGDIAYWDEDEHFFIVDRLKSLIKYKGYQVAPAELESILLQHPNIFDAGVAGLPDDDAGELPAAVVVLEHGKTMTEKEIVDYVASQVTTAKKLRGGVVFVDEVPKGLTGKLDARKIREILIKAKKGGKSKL
#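 Purified P. pyralis luciferase, 10 nM final, with Km-level 10 uM D-luciferin and 10 uM ATP in 50 mM Tris acetate pH 7.5, 10 mM Mg acetate, 0.01% Tween-20, 0.05% BSA; 6-point qHTS titration about 60 µM downward; luminescence read.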
# Rab9 promoter act = activators of Rab9 promoter. AID 485297. Potency, µM (highest dose often 9.22 µM), actives largely listed as activators. actives 2.8% (n = 320,000). Huh7 Rab9 promoter-luciferase reporter, luminescence, 24 h; further: nearly all actives have a fitted effect of over 60% in size
#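 Luminescence read-out: Huh7 cells stably expressing Rab9-luciferase, treated 24 h with compound at 37 °C, then lysed with luciferase reagent for 10 min at ambient before reading.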
# ELG1 repair inh = blocks ELG1-dependent DNA repair in HEK293T cells | HEK293T ELG1-luciferase reporter, luminescence, 16 h; DNA damage induced by 5-fluorouridine | Potency, µM (titrated, usually from 46.1 µM), most hits filed as inhibitors | actives 2.3% (n = 330,000); further: nearly all actives have a fitted effect of over 55% in size
#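 5-Fluorouridine DNA damage + compound/DMSO, 2,000 cells/well, 16 h, 37 °C/5% CO2. ONE-Glo, 30 min RT, luminescence. Readout = decrease in reporter signal.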
# A number is an active result; i = inactive; ? = inconclusive; nt = no result given; [ ] = dose if it differs, or a comment. An excerpt weighted towards active compounds, which were near 9.2% of everything screened. The call rests on the fitted dose curve; in most records, active means well fitted curve in the direction sought with a large enough effect; inconclusive means small, poorly fitted or top-dose-only effect, or another doubt; inactive means no such curve, though single readings can be large; an effect the other way counts as inactive or inconclusive.
SMILES,NPC1 prom act,ELG1 genotoxic,SMN2 splice enh,FLuc modulator,Rab9 promoter act,ELG1 repair inh
COC(=O)c1noc(-c2ccc(C)cc2)n1,i,i,i,11µM,i,?
O=C(Nc1cccc(-c2cnc3ccccc3n2)c1)c1ccco1,i,i,i,?,i,?
CCN(CC)CCCNC(=O)c1ccc2c(c1)NC(=O)C(CS(=O)(=O)Cc1ccc(F)cc1Cl)N2 (configuration not stated),nt,nt,nt,i,nt,nt
CCOC(=O)C1=C(CN2CC(C)CC(C)C2)NC(=O)NC1c1ccc2c(c1)OCO2 (configuration not stated),i,i,i,i,i,?
NC(N)=Nc1nc(CCN2C(=O)c3ccccc3C2=O)cs1,i,i,31.6µM,i,i,i
CC1(C)Cc2nc3sc(C(=O)O)c(N)c3cc2CS1,i,i,i,?,i,i
Cn1c(NNC(=O)c2ccc(C(C)(C)C)cc2)cc(=O)n(C)c1=O,i,i,i,i,i,i
Cc1cc(N/N=C/c2cccc([N+](=O)[O-])c2)nc(-n2nc(C)cc2C)n1,i,i,nt,i,i,i
O=C(Nc1ccc([N+](=O)[O-])cn1)c1cc(-c2cccc(Br)c2)nc2ccccc12,i,i,i,i,i,i
CCCCC/C=C/C1=CC(=O)C[C@H](c2ccc(OC)cc2)C1,i,i,nt,i,i,i
COc1ccc(CC(C)CC(=O)Nc2ccc(OC)cc2)cc1 (configuration not stated),i,i,nt,i,i,i
COc1ccc(/C=C/C(=O)NNC(=O)c2ccncc2)c(OC)c1,i,i,nt,13µM,i,?
O=C1NN(c2ccc(Cl)cc2)C(=O)/C1=C\c1ccc(-c2cccc(C(=O)O)c2)o1,i,i,i,17µM,i,?
Cn1cccc1/C=C1\CCc2ccccc2C1=O,0.35µM,?,1µM,1.5µM,0.13µM,?
O=C1Nc2ccccc2/C1=N\N=C\c1ccc(O)c(O)c1,i,?,nt,24µM,i,?
Cc1ccc(SCC(=O)O/N=C(\N)c2cccnc2)cc1,i,?,nt,i,i,?
CCn1c(=O)n(-c2ccc3c(c2)OCO3)c2nc(-c3cc(OC)ccc3OC)nc(C(N)=O)c21,nt,nt,i,i,nt,nt
Cc1csc(NC(=O)C2COc3ccccc3O2)n1 (configuration not stated),?,0.517µM,?,1.2µM,0.447µM,?
NS(=O)(=O)c1ccc(N/C=C\C(=O)c2ccncc2)cc1,i,i,nt,i,i,?
CCCNc1ccc(S(=O)(=O)N(CC)CC)cn1,i,i,5.62µM,i,i,i
CCOc1ccc(NC(=O)c2ccc3[nH]c(C)c(C)c3c2)cc1,nt,nt,nt,13µM,nt,nt
O=C(Nc1ccc(Cl)c(S(=O)(=O)N2CCOCC2)c1)c1ccc2c(c1)OCCO2,i,i,i,27µM,i,23µM
CCc1ncc(CO)n1Cc1cccc2ccccc12,nt,nt,i[9.22 µM],nt,nt,nt
COc1ccc(CNc2nc(-c3ccco3)nn2C(=O)CC(C)C)cc1,nt,nt,13µM,nt,nt,nt
CNc1c([N+](=O)[O-])cnn1-c1ccc(Cl)cc1Cl,i,i,i,i,i,i
SMILES,NPC1 prom act,ELG1 genotoxic,SMN2 splice enh,FLuc modulator,Rab9 promoter act,ELG1 repair inh
COc1ccc(Cl)cc1NC(=O)Nc1ccccc1SC,i,i,i,i,i,i
O=C(N/N=C/c1ccoc1)c1ccccc1,i,?,nt,26.9µM,i,?
Cc1ccc(C(=O)COC(=O)c2cc(Cl)nc3ccccc23)cc1C,i,i,i,15µM,i,i
Cc1ccc(S(=O)(=O)N2CCN(CC(=O)Nc3ccc(N4CCOCC4)cc3)CC2)cc1C,i,i,i,i,i,i
CSc1cccc(NC(=O)C(=O)NCc2ccccc2)c1,i,i,nt,i,i,i
ClC1(Cl)CC1CSc1nc2ccccc2[nH]1 (configuration not stated),?,i,?,16.9µM,?,?
CCOc1ccccc1Nc1ncnc2ccc(Br)cc12,i,i,nt,i,i,i
CCCCN1CCc2c([nH]c3ccc(C)cc23)C1=O,2.82µM,i,?,2.39µM,3.55µM,?
CCOc1ccc(NC(=O)Nc2ccc(Cc3ccncc3)cc2)cc1,i,i,nt,i,i,i
COc1cc(/C=C2/C(=O)N(c3ccc(C(=O)O)cc3)N=C2C)cc(OC)c1O,i,i,nt,?,i,i
COc1cccc2[nH]c(=O)c(-c3ccccc3)cc12,3.5µM,?,nt,12µM,2.8µM,?
Cc1ccc(Nc2nc(Cl)c(C=O)s2)cc1Cl,i,i,i,21µM,i,i
O=C(Nc1ccc(Cl)c(-c2nc3ccccc3[nH]2)c1)c1ccc2c(c1)OCO2,i,i,i,12µM,i,21µM
COC(=O)COc1cccc(NC(=O)c2ccc(Cl)cc2)c1,i,i,i,27µM,i,i
CSc1nc2cc(C)nn2c(-c2ccccc2Cl)c1C#N,i,i,nt,i,i,i
COc1cc(OC)cc(C(=O)N[C@H](C(=O)OCC(=O)c2ccc(C)c([N+](=O)[O-])c2)C(C)C)c1,nt,i,nt,nt,nt,i
Cc1cccc(C)c1NC(=O)/C(C#N)=C/c1cccs1,i,i,i,i,i,i
Clc1ccc(-c2nc3cc(CN4CCCCC4)ccc3o2)cc1,1.8µM,?,nt,11µM,2.8µM,?
COc1cc(/C=N/N2C(=O)CSC2=S)ccc1O,i,i,i,?,i,i
O=C(O)c1cccc(COc2ccc(CO)cc2Cl)c1,1.3µM,?,0.04µM,0.021µM,1.3µM,?
O=C(NC(=S)NC1CCCCCC1)c1cncc(Br)c1,?,?,16µM,?,i,?
CCOC(=O)N1N=C(c2ccc(OC)cc2)CC1(O)C(F)(F)F (configuration not stated),1.12µM,?,nt,3.38µM,0.891µM,?
O=C(Nc1ccc(N2CCN(C(=O)c3ccc(Cl)cc3)CC2)cc1)c1cc2ccccc2o1,i,i,i,i,i,?
COc1ccc(-c2csc3ncn(CC(=O)N4CCOCC4)c(=O)c23)cc1,i,i,nt,i,i,i
CC(C)Oc1ccc(CSc2ncn[nH]2)cc1,i,i,nt,15µM,?,?
O=C(CCc1nnc(C2(c3ccc(Cl)cc3)CCC2)o1)N1CCCC1,?,?,nt,17µM,?,?
Oc1ccc(/C=N/Nc2cc(N3CCCC3)nc(N3CCCC3)n2)cc1,i,i,i,i,i,i
CCCCC(CC(O)COCCC)c1n[nH]c(=S)n1-c1ccccc1 (configuration not stated),i,i,nt,i,i,i
